This passage reports Potency results from PubChem BioAssay (NCATS).

Results filed as inconclusive are left out. Activity calls are given as the source filed them. Calls come from the whole dose curve; as a rule, active = well fitted inhibition curve with a large enough effect; inconclusive = small, poorly fitted or top-dose-only effect; inactive = flat fitted curve, though single readings scatter.

Holding throughout (assay): qHTS profiling for inhibitors of Plasmodium falciparum proliferation (AID 504749); note: nearly all actives have a fitted effect of over 60% in size
Holding throughout (conditions): P. falciparum in erythrocytes, SYBR Green DNA, 72 h; series mostly up to 28.7 µM

One assay relates to CP335. In short, it runs like this:
(§1)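 SYBR Green fluorescence (ex 485 nm, em 535 nm) reports parasite DNA after 72 h compound exposure of infected red cells at 0.3% parasitemia, 2.5% hematocrit; signal normalized to 0.29 uM artemisinin and vehicle wells.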

For another assay, the system named is DFO2036. The method in brief: as §1
In the next assay the test system is DIV14. The method in brief: as §1
The subject of the next assay is DIV17. The method in brief: as §1
In a further assay the test system is DIV30. The method in brief: as §1
The next assay concerns Dd2. In short, it runs like this: as §1
The next assay deals with ECU. In short, it runs like this:
as §1

The subject of another assay is FAB9. The method in brief: as §1
In another assay the test system is GB4. In short, it runs like this: as §1
For a further assay, the system named is HB3. In short, it runs like this: as §1
Potency is the fitted concentration of half-maximal effect.

For the compound `CC(C)NCC(O)c1ccc(N)c(C#N)c1` (centres undefined), the Potency result in the assay with CP335, with DFO2036, in the assay on DIV14, in the assay with DIV17, in the assay on DIV30 and in the assay with Dd2 was “inactive” in each case. Besides, the Potency result with ECU, in the assay on FAB9, with GB4 and in the assay with HB3 was “inactive” in each case.
Turning to `Cc1ncc2n1-c1ccc(Cl)cc1C(c1ccccc1F)=NC2`, the Potency entry in the assay on CP335, in the assay with DFO2036, in the assay on DIV14, with DIV17, in the assay on DIV30 and in the assay on Dd2 was “inactive” each time. The Potency result in the assay with ECU, in the assay on FAB9, in the assay on GB4 and in the assay on HB3 was “inactive” throughout.
In the case of `CCOC(=O)NC(O)C(Cl)(Cl)Cl` (centres undefined), the Potency entry in the assay with CP335, in the assay on DFO2036, in the assay on DIV14, with DIV17, in the assay with DIV30 and in the assay with Dd2 was “inactive” each time. For the same compound, the Potency result in the assay with ECU, with FAB9, in the assay on GB4 and in the assay on HB3 was “inactive” each time.
Turning to `CC(C)[N+](C)(CCC(C(N)=O)(c1ccccc1)c1ccccc1)C(C)C`, the Potency result in the assay on CP335, in the assay with DFO2036, in the assay with DIV14, in the assay with DIV17, in the assay on DIV30 and in the assay on Dd2 was “inactive” throughout. In addition, the Potency entry in the assay on ECU, with FAB9, in the assay with GB4 and with HB3 was “inactive” throughout.
For `O=C(O)c1nn(Cc2ccc(Cl)cc2Cl)c2ccccc12`, the Potency result in the assay on CP335, in the assay on DFO2036, with DIV14, in the assay on DIV17, with DIV30 and in the assay on Dd2 was “inactive” each time. Moreover, the Potency result with ECU, in the assay with FAB9, in the assay on GB4 and in the assay with HB3 was “inactive” throughout.
Regarding `CC[C@]1(O)CC[C@H]2[C@@H]3CCC4=CCCC[C@@H]4[C@H]3CC[C@@]21C`, the Potency result in the assay on CP335, in the assay on Dd2, with ECU, in the assay on FAB9, with GB4 and in the assay on HB3 was “inactive” each time.
On to `CCCCCCCCC(=O)NCc1ccc(O)c(OC)c1`, for which the Potency result in the assay with CP335, in the assay with DFO2036, in the assay on DIV14, in the assay on DIV17, in the assay with DIV30 and in the assay with Dd2 was “inactive” each time. In addition, the Potency entry with ECU, in the assay on FAB9, with GB4 and in the assay with HB3 was “inactive” in each case.
As to `C#C[C@]1(O)CC[C@H]2[C@@H]3CCC4=CC(=O)CCC4=C3C=C[C@@]21CC`, the Potency in the assay on DIV14 is 4.26 µM (active); in the assay with DIV17, 5.36 µM (active); in the assay on ECU, 11.2 µM (active); with HB3 it was 10 µM (active).
`O=C1NCN(c2ccccc2)C12CCN(CCCOc1ccc(F)cc1)CC2`: the Potency is 8.49 µM (active) in the assay on DIV14, 8.91 µM (active) in the assay on Dd2 and 6.75 µM (active) in the assay with GB4. For the same compound, the Potency result in the assay on ECU, in the assay on FAB9 and with HB3 was “inactive” each time.
Regarding `C[C@]12Cc3nonc3C[C@@H]1CC[C@@H]1[C@@H]2CC[C@@]2(C)[C@H]1CC[C@]2(C)O`, the Potency result in the assay with DFO2036, in the assay on DIV14, with DIV17, in the assay on DIV30, in the assay on Dd2 and with ECU was “inactive” in each case. The Potency result in the assay on FAB9, in the assay with GB4 and in the assay with HB3 was “inactive” in each case.
As for `Cc1c(Cl)c(=O)oc2cc(OP(=O)(OCCCl)OCCCl)ccc12`, the Potency is 10 µM (active) in the assay with DFO2036; 8.49 µM (active) with DIV14; 10 µM (active) with ECU; 12 µM (active) in the assay with GB4; 11.2 µM (active) in the assay with HB3. Further, the Potency result with FAB9 was “inactive”.
Consider `CNC(=O)Oc1cccc2ccccc12`, for which the Potency entry with CP335, in the assay on DFO2036, with DIV17, in the assay with DIV30, with Dd2 and in the assay on ECU was “inactive” throughout. In addition, the Potency result with FAB9 and in the assay with HB3 was “inactive” throughout.
As to `COP(=O)(OC)C(O)C(Cl)(Cl)Cl` (centres undefined), the Potency entry with CP335, in the assay with DFO2036, with DIV14, with DIV17, in the assay on DIV30 and with Dd2 was “inactive” in each case. Besides, the Potency result in the assay with FAB9 and in the assay on HB3 was “inactive” each time.
With `ClC1=C(Cl)C2(Cl)C(CBr)CC1(Cl)C2(Cl)Cl` (centres undefined), the Potency entry in the assay with DFO2036, with DIV14, in the assay with DIV17, in the assay with DIV30, in the assay on Dd2 and in the assay on ECU was “inactive” in each case. The Potency entry with FAB9, in the assay on GB4 and in the assay on HB3 was “inactive” in each case.
Turning to `CN1C(=O)CN=C(c2ccccc2)c2cc([N+](=O)[O-])ccc21`, the Potency entry in the assay with DFO2036, in the assay on DIV14, with DIV17, in the assay on DIV30, in the assay on Dd2 and with ECU was “inactive” each time. The Potency result with FAB9 and in the assay with GB4 was “inactive” in each case.
As to `N#Cc1nn(-c2c(Cl)cc(C(F)(F)F)cc2Cl)c(N)c1S(=O)C(F)(F)F` (centres undefined), the Potency in the assay with CP335 is 13.5 µM (active); in the assay on DIV14 it was 4.78 µM (active); with DIV17, 7.57 µM (active); in the assay on DIV30, 9.53 µM (active); with GB4, 7.57 µM (active).
For `COc1ccc(C(=O)N2CCCC2=O)cc1`, the Potency entry in the assay on CP335, with DFO2036, in the assay with DIV14, with DIV30, with Dd2 and with ECU was “inactive” in each case. Besides, the Potency result in the assay on FAB9, with GB4 and with HB3 was “inactive” in each case.
For the compound `CN1C(=O)[C@@H](NC(=O)c2cc3ccccc3[nH]2)N=C(c2ccccc2)c2ccccc21`, the Potency in the assay with DIV14 was 12 µM (active); in the assay with DIV17, 10.7 µM (active); in the assay with Dd2, 11.2 µM (active); in the assay with ECU it was 10 µM (active); with GB4 it was 15.1 µM (active). Also, the Potency entry in the assay on FAB9 was “inactive”.
Consider `COCC(=O)N(c1c(C)cccc1C)C(C)C(=O)OC` (centres undefined), for which the Potency result in the assay with CP335, with DIV14, in the assay on DIV17, in the assay on DIV30, with Dd2 and in the assay with FAB9 was “inactive” each time. For the same compound, the Potency entry in the assay on GB4 and with HB3 was “inactive” in each case.
With `Clc1ccc(CO/N=C(\Cn2ccnc2)c2ccc(Cl)cc2Cl)c(Cl)c1`, the Potency was 6.01 µM (active) with CP335; 3.98 µM (active) with DFO2036; 1.51 µM (active) with DIV14; 1.9 µM (active) with DIV17; 3.38 µM (active) with DIV30; 4.47 µM (active) in the assay with Dd2. Moreover, the Potency with ECU is 2.24 µM (active); in the assay with GB4, 1.69 µM (active); with HB3 it was 7.94 µM (active).
With `OC(c1ccccc1)(c1ccccc1)C1CCNCC1`, the Potency result with CP335, with DFO2036, with Dd2, with ECU, in the assay on FAB9 and in the assay with GB4 was “inactive” throughout. Further, the Potency entry in the assay with HB3 is “inactive”.
With `COc1ccc(CN2CCNCC2)c(OC)c1OC`, the Potency result in the assay with CP335, in the assay on DFO2036, in the assay on Dd2, in the assay on ECU, with FAB9 and in the assay with HB3 was “inactive” throughout.
Take `C=CCOC(Cn1ccnc1)c1ccc(Cl)cc1Cl` (centres undefined): the Potency was 12.6 µM (active) with DFO2036; 5.36 µM (active) in the assay on DIV14; 8.49 µM (active) in the assay with DIV17; 7.57 µM (active) in the assay on DIV30; 7.08 µM (active) in the assay on Dd2; 3.98 µM (active) with ECU. Moreover, the Potency was 4.78 µM (active) in the assay with GB4 and 11.2 µM (active) in the assay on HB3.
On to `CCNc1nc(Cl)nc(NCC)n1`, for which the Potency result in the assay on CP335, with DFO2036, in the assay with DIV14, in the assay on DIV17, with DIV30 and in the assay on Dd2 was “inactive” in each case. In addition, the Potency result in the assay on ECU, in the assay with FAB9, with GB4 and with HB3 was “inactive” each time.
Regarding `O=C(NC(=O)c1c(F)cccc1F)Nc1cc(Cl)c(OC(F)(F)C(F)C(F)(F)F)cc1Cl` (centres undefined), the Potency result with DIV14, with DIV17, in the assay with DIV30, in the assay on FAB9 and in the assay on GB4 was “inactive” each time.
`C[C@]12C=CC(=O)C=C1CC[C@@H]1[C@@H]2CC[C@@]2(C)[C@H]1CC[C@]2(C)O`: the Potency result in the assay on CP335, in the assay on DFO2036, in the assay on Dd2, with ECU, with FAB9 and in the assay on HB3 was “inactive” each time. In addition, the Potency in the assay on DIV30 was 16.9 µM (active).
As to `c1cc2c(c(N3CCNCC3)c1)OCCO2`, the Potency result with CP335, in the assay on DFO2036, with DIV14, with DIV30, in the assay on Dd2 and in the assay on ECU was “inactive” in each case. Besides, the Potency entry in the assay with FAB9, with GB4 and in the assay on HB3 was “inactive” in each case.
As for `CCN(CC)CCOC(=O)C(C)(c1ccccc1)c1ccccc1`, the Potency was 4.78 µM (active) in the assay on CP335, 6.01 µM (active) in the assay with DIV17 and 0.0891 µM (active) in the assay on Dd2. The Potency result with FAB9 and in the assay with HB3 was “inactive” each time.
For `Nc1ccc(N)cc1`, the Potency with DIV14, in the assay on DIV17 and in the assay on GB4 was 15.1 µM (active) in each case. Moreover, the Potency result with Dd2 and with HB3 was “inactive” throughout.
With `CNC(=O)NC(O)C(Cl)(Cl)Cl` (centres undefined), the Potency entry in the assay with CP335, in the assay with DFO2036, in the assay with DIV17, in the assay with DIV30, with Dd2 and in the assay with ECU was “inactive” throughout. Moreover, the Potency result in the assay with FAB9, in the assay with GB4 and with HB3 was “inactive” in each case.
Take `CCC1(c2ccccc2)CCC(=O)NC1=O` (centres undefined): the Potency entry in the assay on CP335, with DFO2036, with DIV14, in the assay on DIV30, with Dd2 and in the assay on ECU was “inactive” in each case. Moreover, the Potency entry with FAB9 was “inactive”.
For `CC(C)(C)OC(=O)c1ncn2c1[C@@H]1CCCN1C(=O)c1c(Br)cccc1-2`, the Potency result in the assay on CP335, in the assay on DFO2036, with DIV14, with DIV30, in the assay with Dd2 and in the assay with ECU was “inactive” throughout. In addition, the Potency entry in the assay on FAB9, with GB4 and in the assay with HB3 was “inactive” in each case.
On to `Oc1ccc2[nH]cc(CCCCN3CC=C(c4ccccc4)CC3)c2c1`, for which the Potency in the assay on DFO2036 was 10 µM (active); with DIV14 it was 13.5 µM (active); with DIV17, 13.5 µM (active); with Dd2, 11.2 µM (active); in the assay with GB4, 9.53 µM (active). The Potency entry in the assay with FAB9 is “inactive”.
For `CN1C[C@@H](NS(=O)(=O)N(C)C)C[C@@H]2c3cccc4c3c(cn4C)C[C@H]21`, the Potency result with DFO2036, with DIV14, in the assay on DIV17, in the assay with ECU, with FAB9 and in the assay on GB4 was “inactive” throughout. In the assay on HB3, the Potency entry was “inactive”.
Regarding `CC(Cc1ccccc1)NCc1ccccc1Cl` (centres undefined), the Potency entry with DFO2036, with ECU, in the assay on FAB9 and with HB3 was “inactive” throughout. Further, the Potency in the assay with Dd2 is 12.6 µM (active).
In the case of `CN1CCc2cc(Cl)c(O)cc2[C@H]2c3ccccc3CC[C@@H]21`, the Potency in the assay with CP335 was 8.49 µM (active); in the assay with Dd2 it was 10 µM (active). In addition, the Potency result in the assay on FAB9 was “inactive”.
